What all share (assay): PBM binding z-score (relative to random genomic background probes); higher = stronger binding; sequences stand for … in GC…GCGATTGACAGCGTAGAATGAAGG
Experiment [1] relates to FXR:RXRa (NR concentration 270 nM, RXRa partner concentration 90 nM). The method, boiled down:
(§1)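 On custom Agilent 4×180K arrays, double-stranded probes with 34-nt variable regions carried direct-repeat seeds, single-nucleotide variants, half-site ablations or random human genomic background. Ligand-free nuclear receptor dimers were applied for 1 h, and binding was read with antibodies against each partner (one per run). Binding z-scores come from regression-normalized fluorescence, with the random background probes as reference.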

Experiment [2] concerns LXRa:RXRa (NR concentration 270 nM, RXRa partner concentration 90 nM). The method, boiled down:
as §1

The test system of experiment [3] is LXRa homodimer (NR concentration 270 nM). In a few lines: as §1
Experiment [4] has as its system LXRb:RXRa (NR concentration 270 nM, RXRa partner concentration 90 nM). The method, boiled down:
as §1

Experiment [5] relates to LXRb homodimer (NR concentration 270 nM). The method, boiled down:
as §1

For experiment [6], the system named is PPARa:RXRa (NR concentration 270 nM, RXRa partner concentration 90 nM). The method, boiled down: as §1
In experiment [7] the test system is PPARg:RXRa (NR concentration 180 nM, RXRa partner concentration 90 nM). The method, boiled down:
as §1

The test system of experiment [8] is PPARg:RXRa 270nM:90nM, anti-RXR (NR concentration 270 nM, RXRa partner concentration 90 nM). In a few lines:
as §1

The subject of experiment [9] is PPARg:RXRa 30nM:10nM, anti-RXR (NR concentration 30 nM, RXRa partner concentration 10 nM). The method, boiled down:
as §1

Experiment [10] has as its system PPARg:RXRa 90nM:30nM, anti-RXR (NR concentration 90 nM, RXRa partner concentration 30 nM). The method, boiled down: as §1
The subject of experiment [11] is PPARg:RXRa DBDmut IVT, anti-RXR (DBD mutation: RXRa K156A/R161A, NR concentration 270 nM, RXRa partner concentration 90 nM). In a few lines:
as §1

The test system of experiment [12] is PPARg:RXRa IVT, anti-PPARg (NR concentration 270 nM, RXRa partner concentration 90 nM). In a few lines:
as §1

In experiment [13] the test system is PPARg DBDmut:RXRa IVT, anti-PPARg (DBD mutation: PPARg1 K132A/R137A, NR concentration 270 nM, RXRa partner concentration 90 nM). The method, boiled down:
as §1

For experiment [14], the system named is PPARg DBDmut IVT, anti-PPARg (DBD mutation: PPARg1 K132A/R137A, NR concentration 270 nM). The method, boiled down:
as §1

Experiment [15] relates to PPARg homodimer (NR concentration 180 nM). The method, boiled down:
as §1

Experiment [16] has as its system PXR:RXRa (NR concentration 270 nM, RXRa partner concentration 90 nM). The method, boiled down: as §1
Experiment [17] has as its system PXR homodimer (NR concentration 270 nM). In a few lines: as §1
The test system of experiment [18] is RARa:RXR (NR concentration 270 nM, RXRa partner concentration 90 nM). In a few lines:
as §1

Experiment [19] relates to RARa homodimer (NR concentration 270 nM). The method, boiled down:
as §1

Experiment [20] has as its system RARb:RXRa (NR concentration 270 nM, RXRa partner concentration 90 nM). The method, boiled down: as §1

Drawing on the supplement of paper PMC6555819, this text covers PBM binding z-score for seven sequences.

For TCGAGTAGGTTAGGGGCACTCAGAATGGCGTCGA, the PBM binding z-score is 0.134 in [1]; -0.0493 in [2]; -0.34 in experiment [3]; 0.556 in experiment [4]; -0.72 in experiment [5]; 0.994 in experiment [6]. Also, the PBM binding z-score in [7] was determined as 0.844; in experiment [8], 1.91; in experiment [9], 0.959; in experiment [10], 1.64; in experiment [11], 1.87; in experiment [12], 1.32. The PBM binding z-score in experiment [13] is -0.303; in experiment [14] it was -1.43; in experiment [15], 0.271; in experiment [16], 0.155; in [17], -0.021; in experiment [18], 0.491. For the same sequence, the PBM binding z-score is -0.62 in experiment [19] and 0.927 in experiment [20].

With TCTTGTAGATCAAGCGGGTTAAGAAAGCCTGAGT, the PBM binding z-score is 0.257 in experiment [1]; 0.0631 in experiment [2]; -0.461 in experiment [3]; 0.225 in [4]; -0.187 in experiment [5]; 0.817 in experiment [6]. Moreover, the PBM binding z-score in experiment [7] is -0.599; in experiment [8] it was 1.1; in experiment [9], 2.23; in experiment [10], 1.81; in [11], 1.69; in experiment [12] it was 0.202. Further, the PBM binding z-score in experiment [13] was -0.333; in [14], -0.182; in experiment [15], -0.174; in experiment [16] it was 0.313; in experiment [17], -0.037; in [18], 0.0624. Also, the PBM binding z-score is -0.21 in experiment [19] and 0.093 in experiment [20].

On to TCAGAGAGGTGAAGGTAACTCAGGTACGCAGTCG, for which the PBM binding z-score in experiment [1] is 1.22; in [2] it was 2.12; in experiment [3], -0.198; in experiment [4], 0.909; in [5], -0.432; in [6] it was 2.27. Besides, the PBM binding z-score in [7] worked out at 1.23; in experiment [8], 2.64; in experiment [9] it was 3.84; in experiment [10], 3.09; in experiment [11], 3.17; in experiment [12], 2.38. For the same sequence, the PBM binding z-score was 0.0231 in experiment [13]; -0.235 in [14]; 0.67 in [15]; 0.893 in experiment [16]; -0.409 in experiment [17]; 1.49 in [18]. The PBM binding z-score is -0.115 in experiment [19] and 2.07 in experiment [20].

Take GCTATTAGTTGAAAAGGCAACCGAATGATTCTCG: the PBM binding z-score in experiment [1] was -0.25; in experiment [2] it was -0.013; in [3] it was -0.222; in experiment [4], -0.163; in experiment [5] it was -0.383; in experiment [6], 0.216. For the same sequence, the PBM binding z-score in [7] was 0.532; in experiment [8], 1.07; in [9], 0.168; in experiment [10], 0.651; in experiment [11], -0.116; in experiment [12], -0.52. For the same sequence, the PBM binding z-score is 0.324 in experiment [13]; 0.295 in experiment [14]; 1.02 in experiment [15]; -0.0791 in [16]; 0.363 in experiment [17]; 0.226 in experiment [18]. Moreover, the PBM binding z-score came out at 0.557 in experiment [19] and 0.109 in [20].

In the case of ATCTCTAGGTAAAAGTTCAGGGAATCCCGAGGAT, the PBM binding z-score is 1.28 in experiment [1]; 1.71 in experiment [2]; 1.26 in [3]; 1.12 in experiment [4]; 1.04 in experiment [5]; 4.42 in experiment [6]. Also, the PBM binding z-score in experiment [7] came to 8.19; in [8] it was 7.53; in experiment [9], 7.81; in [10], 8.27; in experiment [11] it was 2.01; in [12] it was 3.72. In addition, the PBM binding z-score stood at 1.02 in [13]; 1.51 in experiment [14]; 1.25 in experiment [15]; 1.96 in experiment [16]; 1.15 in [17]; 2.06 in [18]. Further, the values for the PBM binding z-score in experiment [19] and in experiment [20] were 1.33 and 2.62, respectively.

As to GCTTCTAGATCAAGGTTAAGAAAGACTAAGCTAA, the PBM binding z-score in [1] is -0.054; in experiment [2], 0.652; in experiment [3] it was -0.313; in [4], 0.697; in experiment [5] it was -0.427; in experiment [6], 1.58. Also, the PBM binding z-score in [7] is 0.749; in experiment [8], 1.77; in experiment [9], 0.224; in experiment [10], 1.13; in [11], 0.942; in experiment [12] it was 0.862. Besides, the PBM binding z-score is -0.0506 in experiment [13]; 0.106 in experiment [14]; 0.0754 in experiment [15]; 0.437 in experiment [16]; 0.0298 in [17]; 0.885 in experiment [18]. In addition, the PBM binding z-score in [19] was -0.746; in experiment [20], 0.841.

On to CTCGAAAGGTCGTGCTCAGGTGTGTATACCAAAC, for which the PBM binding z-score is 5.43 in [1]; 3.78 in experiment [2]; 0.295 in experiment [3]; 3.62 in [4]; 0.401 in experiment [5]; 4.72 in [6]. In addition, the PBM binding z-score in [7] was 2.43; in experiment [8] it was 3.56; in experiment [9], 1.06; in [10], 2.46; in experiment [11], 0.974; in experiment [12], 2.05. Besides, the PBM binding z-score in experiment [13] is 0.571; in [14], -0.156; in [15] it was 3.36; in experiment [16], 3.32; in [17], 0.146; in experiment [18], 4.07. The figures for the PBM binding z-score in experiment [19] and in [20] were -0.478 and 3.99, respectively.
